This note sets out measurements from PubChem BioAssay AID492992 (Johns Hopkins Ion Channel Center, 2010).

Out of some 4,900 compounds screened, about 2,100 (43%) were called active.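 How the source made its calls: active means thallium signal inhibited by more than 5 SD of the compound-free buffer control wells, on both duplicate plates; inactive means the rest.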 So high a share suggests a set chosen from earlier hits. Not all results are given here.

The experiment deals with Potassium channel subfamily K member 9 (Homo sapiens) (UniProt Q9NPC2). The experiment is described as follows: blockers of human TASK-3 (KCNK9) channel – HEK293 cells, thallium flux, duplicate, confirmation (AID 492992).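 On inhibition: 0% = assay buffer control wells without compound.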 The settings on record: FluxOR thallium flux fluorescence, at 10 µM; hits give high values.
Potassium channel subfamily K member 9 (Homo sapiens), sequence (Q9NPC2 whole entry, looked up): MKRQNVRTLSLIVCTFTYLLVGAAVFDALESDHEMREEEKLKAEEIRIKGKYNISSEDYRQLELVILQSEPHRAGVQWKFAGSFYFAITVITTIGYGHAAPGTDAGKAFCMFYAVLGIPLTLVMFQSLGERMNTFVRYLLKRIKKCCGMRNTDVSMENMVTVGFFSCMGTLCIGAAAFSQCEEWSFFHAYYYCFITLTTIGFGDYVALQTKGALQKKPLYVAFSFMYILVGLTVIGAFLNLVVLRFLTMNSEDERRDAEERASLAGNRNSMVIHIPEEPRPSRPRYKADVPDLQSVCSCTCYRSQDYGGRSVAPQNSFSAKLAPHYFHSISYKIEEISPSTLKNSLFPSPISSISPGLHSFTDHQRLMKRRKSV
For orientation: inhibition means the share of the control response that was lost under treatment. Regarding `O=C(N/N=C/c1ccccn1)c1cccc(NC(=O)c2ccc(Cl)cc2)c1`, the inhibition was 48% (active).

`CC(C)(C)NC(=O)NC(=O)CN1CCC(Cc2ccccc2)CC1`: the inhibition entry is “inactive”. With `Cc1ccc(CN2CCN(/N=C/c3ccco3)CC2)c(C)c1` the entry was “inactive”. For the compound `Cc1nn(CC(=O)Nc2nc3ccccc3s2)c(C)c1[N+](=O)[O-]`, the inhibition is 48% (active). For `COc1ccc(C(C)=O)cc1COc1ccc(Cl)c(C)c1` the value was 46% (active); for `CCc1ccccc1NC(=O)/C(=C/c1ccccc1)c1ccccc1`, 37.5% (active). Consider `COC(=O)C1=C(Nc2ccc(C)cc2)C=C(C)C(C(=O)OC)C1c1ccc(F)cc1` (stereo not drawn), for which the inhibition is 36% (active). For `CCCN1C(=O)C(Cc2nc3ccccc3c(=O)n2-c2ccccc2)c2cc(C)ccc21` (stereo not drawn) the value was 47% (active); for `COC(=O)c1sc(-c2ccc(C(C)(C)C)cc2)cc1NC(=O)/C=C/C(=O)O`, “inactive”. Turning to `Cc1csc(Nc2ccc(Cl)cc2)[n+]1-c1ccc(Cl)cc1`, the inhibition entry is “inactive”. `Brc1ccc(C2CC(c3ccccc3)=Nc3ccccc3N2)cc1` (stereo not drawn): the inhibition was 61.5% (active).

Turning to `C[C@@]12C(=O)N(c3cccc(Br)c3)C(=O)N1[C@H](c1ccc(Cl)cc1)[C@@H]1C(=O)N(C3CCCCC3)C(=O)[C@@H]12`, the inhibition result was “inactive”. For `COc1ccc(C2Nc3ccccc3C(=O)N2Cc2ccccc2)cc1Cn1nnc2ccccc21` (stereo not drawn) the value was “inactive”. As to `O=[N+]([O-])/C=C/c1ccc2c(ccn2Cc2ccccc2)c1`, the inhibition entry is “inactive”. On to `CCCCCCCCCCOC(=O)Cn1c(COc2ccc(C)cc2)[n+](C)c2ccccc21`, for which the inhibition was 65% (active). For the compound `O=C(Nc1cc(Cl)cc(Cl)c1)C(NCCCO)c1ccccc1` (stereo not drawn), the inhibition result is “inactive”. As for `Clc1ccc(COn2c(-c3ccc(Cl)cc3Cl)nc3ncccc32)cc1`, the inhibition was 41% (active). With `O=C(Nn1c(SCc2ccc([N+](=O)[O-])cc2)nc2ccccc2c1=O)c1ccc(F)cc1` the figure was 65% (active); with `O=C(COC(=O)c1c2c(nc3ccccc13)CCCC2)c1ccc(Br)s1`, “inactive”; with `CC(C)CC(COCc1ccc(Cl)cc1)N1CCN(C(=O)c2ccc(C(F)(F)F)cc2)CCC1=O` (stereo not drawn), 39.5% (active). For `CCOC(=O)[C@@H]1[C@H]2COc3ccc(Br)cc3[C@H]2N2C(=O)N(c3ccc(Cl)cc3)C(=O)[C@@]12C`, the inhibition was 56.5% (active).

Consider `COc1cc(C2CC(=O)N3CN(Cc4ccccc4)CSC3=C2C#N)ccc1OCc1ccccc1` (stereo not drawn), for which the inhibition result is “inactive”.

For `CC1=CC(C)(C)N(C(=O)CSc2nnc(-c3ccccc3)o2)c2ccc(C)cc21`, the inhibition result is “inactive”. For `COc1ccc(C(=O)C2CCCN(C(=O)c3cc(C)on3)C2)cc1F` (stereo not drawn), the inhibition entry was “inactive”.

Turning to `O=C(NCc1ccco1)c1ccc(NS(=O)(=O)c2cccc([N+](=O)[O-])c2)cc1`, the inhibition entry is “inactive”. Take `O=C(NCCc1ccccc1)c1ccc2c(c1)N(Cc1ccccc1)CCS2`: the inhibition entry is “inactive”. Regarding `COc1cc(C(CCN2CCN(c3ccccc3)CC2)c2c(OC)cc(OC)c3ccc(=O)oc23)cc(OC)c1OC` (stereo not drawn), the inhibition entry was “inactive”. With `COc1cccc(OC)c1C(=O)Nc1sc2c(c1C(N)=O)CCCC2` the figure was 33% (active). For `COc1ccccc1NC(=O)CSc1nc2sc(C)c(C)c2c(=O)n1Cc1ccco1` the value was 48.5% (active); for `O=C(Nc1ccccc1[N+](=O)[O-])C1C(c2ccccc2)=C1c1ccccc1`, 40% (active); for `CCc1nnc(NS(=O)(=O)c2ccc(NC(=S)NC(=O)/C=C/c3cccs3)cc2)s1`, “inactive”.

`CN(C)S(=O)(=O)N1CCC(Oc2cccc(C(=O)NCCCC3CCCC3)c2)CC1`: the inhibition is 62% (active).

With `Cc1ccc(NC2CCCN(C(=O)CCC3(C)CC3)C2)cc1C` (stereo not drawn), the inhibition entry is “inactive”.

As for `O=C(COC(=O)c1ccccc1)Nc1ccccc1Sc1ccccc1`, the inhibition was 35% (active).

As for `Cc1ccc(C2=NN(C)c3nc4ccccc4n3C2)cc1`, the inhibition entry was “inactive”.

With `O=C(Cc1ccccc1)n1nc(-c2ccccc2)nc1NCc1ccco1`, the inhibition result is “inactive”. For `COC(=O)Cn1cnc2scc(-c3ccc(C)c(C)c3)c2c1=O` the value was “inactive”.

As to `CCOC(=O)C1(CCOc2ccccc2)CCN(Cc2cc(OC)c(O)cc2Cl)CC1`, the inhibition result was “inactive”. As for `CCOc1ccccc1NC(=O)C12CC3CC(C1)CC(c1ccc(C)cc1)(C3)C2`, the inhibition result is “inactive”. With `COc1cccc(NC(=S)N(CCc2c(C)[nH]c3ccccc23)Cc2ccco2)c1`, the inhibition was 59% (active). With `CC(Oc1ccc2ccccc2c1)C(=O)NNC(=S)NC(=O)c1ccco1` (stereo not drawn), the inhibition entry was “inactive”. In the case of `CN(CCOc1ccccc1)C(=O)c1cc(COc2c(F)cccc2F)on1`, the inhibition result is “inactive”. `C/C(=N\NC(=S)Nc1ccc(C)cc1)c1cc2ccccc2o1`: the inhibition result is “inactive”.

Consider `COc1ccc(C2CC(c3cccs3)=Nc3ccccc3S2)cc1OC` (stereo not drawn), for which the inhibition was 40.5% (active). With `CCCCOC(=O)CCCc1ccc([N+](=O)[O-])cc1[N+](=O)[O-]` the entry was “inactive”; with `O=C(Cn1cc(C(=O)c2cccs2)c2ccccc21)NCc1cccs1`, 39% (active). With `COc1ccc2c(c1)C(c1cccs1)=NNC(c1cccnc1)=N2` the figure was 43% (active); with `O=C(NCc1ccccc1)C1=C[C@@H](C2CCCCC2)C[C@@H](OCc2ccc(CO)cc2)O1`, “inactive”. With `CCCCCC(O)c1cccc(OCc2ccc3ccccc3n2)c1` (stereo not drawn) the figure was 74.5% (active); with `Cc1cc(C)cc(NC(=O)CSCc2cnn(-c3ccccc3)c2-n2cccc2)c1`, “inactive”; with `COc1ccc(CCNc2ncnc3c2nnn3Cc2ccccc2)cc1`, “inactive”. On to `CCOC(=O)C(C)Sc1nc2ccccc2c(=O)n1CC1CCCCC1` (stereo not drawn), for which the inhibition is 40.5% (active). `COc1ccccc1N1CCN(c2ncnc3sc(C)c(-c4ccccc4)c23)CC1`: the inhibition is 56% (active). For the compound `Cc1cccc(NC(=O)CN2CCCN(S(=O)(=O)c3ccc(Br)s3)CC2)c1`, the inhibition entry was “inactive”.

In the case of `CCOc1ccc(OCc2ccc(C(=O)Nc3cccc(C)n3)o2)cc1`, the inhibition entry was “inactive”. Take `O=C(Nc1ccc(Oc2ccccc2)cc1)c1ccco1`: the inhibition is 50.5% (active). As to `O=C1N=C2SCCN2/C1=C\c1c(Cl)cccc1Cl`, the inhibition entry is “inactive”.

For the compound `COc1ccc(Nc2ncnc3sc(-c4ccccc4)cc23)c(OC)c1`, the inhibition is 33.5% (active). For the compound `CCC(c1nnnn1Cc1ccco1)N(CCc1ccccc1)Cc1cc2cccc(C)c2[nH]c1=O` (stereo not drawn), the inhibition was 47% (active). As to `CN(c1ccccc1)S(=O)(=O)c1cccc(NC(=O)Cc2c(F)cccc2Cl)c1`, the inhibition was 67.5% (active). As for `COc1cc(Cl)ccc1OCc1cc(C(=O)N2CC[C@@H]3CCCC[C@H]3C2)no1`, the inhibition entry is “inactive”. Take `FC(F)(F)c1cc(-c2ccco2)nc(NCc2ccc(Cl)cc2)n1`: the inhibition entry is “inactive”. Consider `O=[N+]([O-])c1ccc(N2CCN(CC(O)COc3ccccc3)CC2)cc1` (stereo not drawn), for which the inhibition result is “inactive”. With `CC(C)N(C(=O)CSc1nc(COc2ccccc2)nc2ccccc12)C(C)C` the figure was 76.5% (active). Turning to `O=C(Nc1ccc(S(=O)(=O)N2CCCCC2)cc1)C1CCN(C(=O)c2ccc(F)cc2)CC1`, the inhibition result was “inactive”. For `COc1cc(Cl)c(S(=O)(=O)N2CCN(Cc3ccc4c(c3)OCO4)CC2)cc1Cl` the value was “inactive”; for `CC(C)C(=O)Nc1cccc(NC(=S)NC(=O)C(c2ccccc2)c2ccccc2)c1`, 52% (active); for `Cc1ccccc1CSc1nnc(CCCCCNC(=O)OC(C)(C)C)o1`, “inactive”. With `O=C(Oc1ccc(Br)cc1C(=S)N1CCOCC1)c1cccc([N+](=O)[O-])c1` the figure was 50% (active). With `O=C1CC(NNc2ccccc2)C(=O)N1c1cccc(Cl)c1` (stereo not drawn) the entry was “inactive”. On to `Cc1c(C(=O)Nc2ccccn2)oc2ccc(Br)cc12`, for which the inhibition is 36% (active). As for `Cc1cccc(N(C)C(=O)CN2C(=O)COc3ccc(S(=O)(=O)N4CCCCCC4)cc32)c1`, the inhibition entry is “inactive”. Consider `CCCCC(=O)Nc1ccccc1N1CCN(c2ccc(F)cc2)CC1`, for which the inhibition is 69% (active).

Turning to `CCN(C(=O)COc1ccc(C(=O)c2ccccc2)cc1)c1ccccc1`, the inhibition was 40% (active).

As to `Cc1cccc(C(=O)Nc2ccccc2N2CCN(c3ccc(F)cc3)CC2)c1`, the inhibition is 40% (active). For `COc1ccc(CCNC(=O)c2ccccc2OCc2ccccc2)cc1`, the inhibition is 64% (active). Consider `COc1ccccc1C(c1nnnn1C(C)(C)C)N1CCN(Cc2ccccc2)CC1` (stereo not drawn), for which the inhibition is 76% (active). With `CCOc1cccc(OCCCOc2cccc3cccnc23)c1` the entry was “inactive”; with `COc1cccc(-c2cnc(OC(C)(C)C)nc2OC(C)(C)C)c1`, “inactive”. As for `CCOC(=O)C(C)n1cnc2scc(-c3ccc(C)c(C)c3)c2c1=O` (stereo not drawn), the inhibition entry is “inactive”. Turning to `O=C(COc1ccc(Cl)cc1Cl)N/N=C/c1ccccn1`, the inhibition is 47% (active). Turning to `Clc1ccc(CSc2nnc(/C=C/c3ccccc3)o2)c(Cl)c1`, the inhibition entry was “inactive”. Turning to `CCCCCCCCn1c2c(c(=N)c3c1CCC3)CCCC2`, the inhibition was 62.5% (active). For `CC1CCN(C(=O)c2ccc(CSc3ccc(Cl)cc3)cc2)CC1`, the inhibition entry was “inactive”. `COc1ccc(-c2oc(/N=C/N3CCCC3)c(C#N)c2-c2ccc(OC)cc2)cc1`: the inhibition result is “inactive”. With `O=C(NC(=S)Nc1ccccc1C(=O)O)c1ccc(-c2ccc(Br)cc2)o1`, the inhibition result was “inactive”. In the case of `CCCCNC(=S)N/N=C1\CCCCc2ccccc21`, the inhibition entry is “inactive”. With `CCC/C=C(\CCC)C(NC(=O)Cc1ccccc1)c1ccc(C(=O)OC)cc1` (stereo not drawn) the figure was 67% (active).

Turning to `Cc1cc(C=O)c(C)n1-c1ccc(NC2CCCCC2)c([N+](=O)[O-])c1`, the inhibition was 63% (active). For `O=C1c2ccccc2S(=O)(=O)N1CC(O)Cn1c2ccccc2c2ccccc21` (stereo not drawn) the value was 28% (active); for `COc1cccc(-c2nn(C)c3sc(C(=O)N4CCN(c5ccccc5)CC4)cc23)c1`, “inactive”; for `Cc1ccccc1CSCCNC(=O)c1ccc(N(C)S(=O)(=O)c2ccccc2)cc1`, “inactive”.

As for `COc1ccc(-c2nc(CCNC(=O)c3ccc(Br)o3)cs2)cc1`, the inhibition was 28.5% (active). For `CCC1(C)Cc2c(sc3[nH]c(=S)n(Cc4ccccc4)c(=O)c23)CO1` (stereo not drawn) the value was “inactive”. With `COc1ccc(-c2n[nH]c3c2CN(C(=O)c2ccc(F)cc2)CC3)cc1` the entry was “inactive”; with `Cc1nc(N2CCN(c3ccccn3)CC2)c2c(C)c(C(=O)Nc3ccc(F)c(Cl)c3)sc2n1`, 48.5% (active). With `Cc1cc(Oc2ccc(Cl)cc2)nc(SCC(=O)c2ccccc2)n1`, the inhibition was 34% (active).

With `CCc1cccc(C)c1N(C(=O)Cn1c(CO)nc2ccccc21)C(C)COC` (stereo not drawn), the inhibition was 37.5% (active).
